The list is not random: actives were taken first. Their share in the collection is about 15%.
HCV inh = qHTS Assay for Inhibitors of Hepatitis C Virus (HCV); 3.4% of 340,000 active; Potency, µM (doses to about 41.8 µM), actives largely listed as inhibitors; Huh7.5.1 HCVcc-Cre infection, luciferase reporter, 44 h
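HCVcc-Cre virus at an moi near 0.5 was added right after compound to cells cultured 4 h from seeding (1,000 cells/well). Luciferase activity was determined 44 h later, 15 min after substrate addition at RT.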
SARS PLpro yeast = qHTS of Yeast-based Assay for SARS-CoV PLP. S. cerevisiae expressing SARS-CoV PLpro, growth rescue. Potency, µM (series often up to 32.9 µM), usual class: activators. 0.19% of 330,000 active; calls by dose curve; note: nearly all actives have a fitted effect of over 55% in size
Pf growth 96h = Primary qHTS for delayed death inhibitors of the malarial parasite plastid, 96 hour incubation; P. falciparum luciferase reporter growth, 96 h; Potency, µM (series often up to 28.7 µM), actives largely listed as inhibitors; 6.9% of 320,000 active; AID 504834, 2011
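P. falciparum expressing integrated firefly luciferase, in erythrocytes at 2% hematocrit, 0.05% parasitemia, incubated with compounds 96 h at 37 C, 5% CO2. Growth inhibition read as loss of luminescence; two-generation exposure targets delayed-death apicoplast inhibitors.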
Sm TGR inh = qHTS Assay for the Inhibitors of Schistosoma Mansoni Peroxiredoxins | Schistosoma mansoni thioredoxin glutathione reductase (TGR), Q962Y6 | purified TGR, DTNB reduction, TNB absorbance 405 nm | Potency, µM (titrated, usually from 114 µM), most hits filed as inhibitors | 3% of 360,000 active | AID 485364, 2010; note: nearly all actives have a fitted effect of over 60% in size
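First, TGR (20 nM dispensed) and NADPH were mixed with compound. Second, a 15 min room-temperature incubation followed. Third, further NADPH and then DTNB were added to start the reaction. Finally, TNB absorbance was monitored kinetically.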
HCMV inh = qHTS Assay for inhibitors of the human cytomegalovirus (HCMV). HFF cells, HCMV-luciferase reporter, 72 h; hits give low values. 4.5% of 410,000 active. activity change, negative = inhibition, % at 57.5 µM; in the data active = activity change below about -60%; inconclusive = no clear call, values can overlap the other calls; inactive = above about -39%
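Inhibition of viral replication was scored as loss of reporter luminescence in HFFs infected with HCMV-luciferase (MOI 1 PFU/cell) for 72 h; compounds tested at 2 doses, normalized to buffer and Salinomycin controls.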
Pf growth 48h = Primary qHTS for delayed death inhibitors of the malarial parasite plastid, 48 hour incubation; P. falciparum luciferase growth in erythrocytes, 48 h; Potency, µM (highest dose often 28.7 µM), hits mostly inhibitors; 5.9% of 310,000 active; AID 504832, 2011
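Erythrocytes infected with P. falciparum carrying an integrated firefly luciferase reporter (2% hematocrit, 0.1% parasitemia final) were exposed to compounds in RPMI 1640 with 0.5% Albumax at 37 C, 5% CO2. Growth inhibition was scored as reduced luminescence.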
A number is an active result; - = inactive; ? = inconclusive; . = no result shown; [ ] = remark or other dose. Unless noted, calls come from the whole dose curve; as a rule, active = well fitted curve in the direction sought with a large enough effect; inconclusive = small, poorly fitted or top-dose-only effect, or another doubt; inactive = no such curve, though single readings can be large; an effect the other way counts as inactive or inconclusive.

SMILES	HCV inh	SARS PLpro yeast	Pf growth 96h	Sm TGR inh	HCMV inh	Pf growth 48h
O=C(Cc1cc(=O)[nH][nH]1)N/N=C/c1cccc2ccccc12	-	-	-	-	-89.6	-
CC(=O)c1cccc(OCC(O)CN2CC=C(c3ccccc3)CC2)c1 (stereo unspecified)	?	-	1.85µM	-	-	?
CN(/C(=N/S(=O)(=O)c1cccs1)c1ccccc1)c1ccccc1	-	-	-	-	-	-
COc1ccc(C(=O)COC(=O)C(CCSC)NC(=O)COc2ccccc2)cc1 (stereo unspecified)	-	-	-	-	-	-
O=S(=O)(c1ccc(NC(=S)N/N=C/c2ccc(O)c(O)c2)cc1)N1CCOCC1	-	-	13.1µM	-	-	14.7µM
Cc1cc(C(=O)CSc2n[nH]c(N)n2)c(C)n1-c1ccc2c(c1)OCO2	?	-	12µM	-	-	-
COc1cc2c(cc1OC)CN(C(=O)CSC1=NCCS1)CC2	.	.	.	.	-69.3	.
Cc1cccc(NC(=O)C(c2ccccc2)N2Cc3ccccc3C2=O)c1C (stereo unspecified)	.	.	.	-	-74	.
CC(C)N1CCCC(C)(C(=O)Nc2cccc(Oc3ccccc3)c2)C1 (stereo unspecified)	.	.	.	.	-	.
NC(=O)CCN1CCN(CCOC2Cc3cc(Cl)ccc3Sc3ccccc32)CC1 (stereo unspecified)	11.2µM	-	?	-	?	?
COc1ccc(OC)c(N2C(=O)/C(=C/c3ccco3)C(=O)NC2=S)c1	-	-	?	32µM	.	-[0.00184 µM]
CCOC(=O)c1sc(NC(=O)c2ccc(Cl)s2)cc1C	?	-	?	-	-	?
COc1ccccc1CNCC(O)(c1ccc(Cl)cc1)c1ccc(Cl)cc1	?	-	1.65µM	-	-	1.65µM
Cc1ccc(-c2ccc(=O)n(CC(=O)NCCN(CC(C)C)CC(C)C)n2)cc1	-	-	-	-	-	-
NNC(=O)c1[nH]c2ccc(Br)cc2c1-c1ccccc1	-	-	?	-	-96	?
O=C(NC(=S)N1CCCCCC1)c1ccccc1Cl	-	-	-	-	-	5.2µM
Cc1ccc(C)c(C2(O)CC(C)N(C)CC2C)c1 (stereo unspecified)	-	-	6.57µM	-	-	-
CCN=C1SC(C(=O)Nc2cccc(Br)c2)CC(=O)N1CC (stereo unspecified)	-	-	-	-	-	-
C=C(C)C(=O)Oc1ccc(N2C(=O)[C@@H]3C4C=CC(C4)[C@@H]3C2=O)cc1	-	-	-	?	-	-
COc1cc2c(cc1OC)CN(C(=O)c1ccc(Br)o1)CC2	-	-	?	39.8µM	-	?
Cc1cc(C(=O)CN2C(=O)NC(C)(CC(C)C)C2=O)c(C)n1-c1ccc2c(c1)OCO2 (stereo unspecified)	-	-	4.1µM	-	-	?
CC1=NN(c2ccc(C)cc2)C(=O)/C1=C\C=C\c1ccccc1	-	-	?	-	-81.1	13.1µM
CCOC(=O)C1=C(C)N=c2s/c(=C/c3ccc(OCC(=O)O)c(OC)c3)c(=O)n2C1c1ccc(Cl)cc1 (stereo unspecified)	-	.	.	.	-	.
COc1cc(NC(=O)c2sc3ncn(CC(=O)N4CCCCC4)c(=O)c3c2C)cc(OC)c1OC	-	-	-	-	-	?
O=C(CSCc1ccccc1)N/N=C/c1ccc(OCC(=O)N2CCCCC2)cc1	-	-	-	-	-67.6	-
SMILES	HCV inh	SARS PLpro yeast	Pf growth 96h	Sm TGR inh	HCMV inh	Pf growth 48h
CCOC(=O)N1CCN(S(=O)(=O)c2cc(Br)cc3c2N(C(C)=O)C(C)C3)CC1 (stereo unspecified)	-	-	-	-	-	?
COc1cc(NC(=O)CSc2nc3[nH]ncc3c(=O)n2-c2ccccc2)cc(OC)c1OC	.	.	.	.	-	.
CC1Cc2ccccc2N1CC(=O)c1c(N)n(Cc2ccccc2)c(=O)n(C)c1=O (stereo unspecified)	-	-	9.28µM	-	-	8.28µM
Nc1nc(SCc2ccc3c(c2)OCO3)n[nH]1	-	.	-	-	-	-
CCOC(=O)C1=C(C)N=c2s/c(=C\c3ccc(O)c([N+](=O)[O-])c3)c(=O)n2C1c1ccccc1OC (stereo unspecified)	-	-	-	-	?	?
COc1ccc(NC2CCCN(C(=O)CCCn3cncn3)C2)cc1OC (stereo unspecified)	-	-	2.62µM	-	-	-
COc1cccc(CNC(=O)c2cc3n(n2)CCCN(Cc2ccc(C)cc2)C3=O)c1OC	.	.	.	-	-	.
CC[n+]1ccc2cc(OC)c(OC)cc2c1Cc1ccc(OC)c(OC)c1	-	-	?	?	.	1.2µM
O=C(c1cc(S(=O)(=O)N2CCOCC2)c(Cl)cc1Cl)N1CCCC1	-	-	?	-	-	-
Cc1nc2sccn2c1P(c1c(C)nc2sccn12)c1c(C)nc2sccn12	-	-	?	-	-	8.3µM
CCOC(=O)c1[nH]c2ccccc2c1NC(=O)c1ccc(S(=O)(=O)N2CCOCC2)cc1	-[8.37 µM]	-	14.7µM	-	-	?
COc1ccc2c(c1)[C@@H](NS(C)(=O)=O)[C@H](C)[C@@H](c1ccccc1)N2Cc1cccc(F)c1	.	.	.	.	-	.
S=C(NCc1ccncc1)Nc1ccc(Cl)cc1	-	-	-	?	-	-
Cc1ccc(S(=O)(=O)CCC(=O)Nc2ccccc2C)cc1	-	-	-	40µM	-	-
CC(=O)O[C@H]1C[C@@H]2OC3C=C(C)CCC3(C)[C@@]1(C)[C@@]21CO1 (stereo partly specified)	.	.	.	.	-98	.
CCOC(=O)C1(CC2CC2)CCN(Cc2ccc(OC)cc2F)CC1	?	-	-	-	?	-
Clc1ccc(Nc2nccc3[nH]c(-c4ccccc4)nc23)cc1	.	.	.	.	-	.
CCOc1ccc(S(=O)(=O)N(C)c2ccc(OCC(=O)NCc3ccc(C(=O)OC)cc3)cc2)cc1	-	-	-	-	-	-
COc1ccccc1CC1/C(=N/O)C2CCN1CC2 (stereo unspecified)	-	-	?	-	-	-

Screening results as filed in PubChem BioAssay.
